# Reference: PubChem BioAssay (Tox21)
# Inconclusive results are not listed. Unmarked numbers belong to inactive results. The source made the active and inactive calls. The call rests on the fitted dose curve.
# Target: Acetylcholinesterase (Homo sapiens) (UniProt P22303)
# Test: Acetylcholinesterase (AChE) small molecule antagonists: colormetric cell-based qHTS assay (AID 1347395); further: nearly all actives have a fitted effect of over 30% in size
# Details: SH-SY5Y cells AChE activity, colorimetric (Ellman); series mostly up to 115 µM; activity, negative = inhibition: at the top concentration
# Procedure, shortened: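 Cells (SH-SY5Y, 2,000 per well) are seeded and left overnight at 37 C. Compound is added for 30 min, then DTNB and acetylthiocholine for a further 90 min at 37 C before absorbance-based thiocholine detection.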
# On the % scale 0 is the no-effect control and ±100 the full control effect; potency means the concentration at half of the fitted maximal effect.
# Acetylcholinesterase (Homo sapiens), sequence (P22303 whole entry, looked up): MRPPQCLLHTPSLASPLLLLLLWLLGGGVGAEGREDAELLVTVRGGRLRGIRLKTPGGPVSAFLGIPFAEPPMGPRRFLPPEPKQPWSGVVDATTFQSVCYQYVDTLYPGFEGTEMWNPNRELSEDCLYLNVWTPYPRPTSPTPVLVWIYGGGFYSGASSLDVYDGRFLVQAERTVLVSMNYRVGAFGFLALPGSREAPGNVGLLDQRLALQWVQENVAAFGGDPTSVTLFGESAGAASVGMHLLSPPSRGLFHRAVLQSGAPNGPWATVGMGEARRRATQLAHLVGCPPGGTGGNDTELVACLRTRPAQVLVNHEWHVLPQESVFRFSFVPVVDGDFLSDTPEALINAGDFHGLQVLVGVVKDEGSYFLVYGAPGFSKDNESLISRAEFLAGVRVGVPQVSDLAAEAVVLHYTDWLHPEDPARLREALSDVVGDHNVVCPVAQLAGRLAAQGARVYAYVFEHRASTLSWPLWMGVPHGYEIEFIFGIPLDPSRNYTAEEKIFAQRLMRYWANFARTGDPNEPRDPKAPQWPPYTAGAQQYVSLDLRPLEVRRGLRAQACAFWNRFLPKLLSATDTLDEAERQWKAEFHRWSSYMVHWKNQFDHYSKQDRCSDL
Structure (SMILES),"activity, negative = inhibition",Potency
Cc1ccc([N+](=O)[O-])[c]2c1[O][Hg]2,-10.9% [at 52.9 µM],–
CC(=O)[O][Sn]([c]1ccccc1)([c]1ccccc1)[c]1ccccc1,3.05%,–
C=C(C)C(=O)[O][Sn]([CH2]CCC)([CH2]CCC)[CH2]CCC,1.87%,–
CNC(=O)/C=C(\C)OP(=O)(OC)OC,–,39.9 µM (active)
CC(C)C(Nc1ccc(C(F)(F)F)cc1Cl)C(=O)OC(C#N)c1cccc(Oc2ccccc2)c1 (stereo unspecified),1.46%,–
N#Cc1ccc(N(CC(N)=O)CC(F)(F)F)cc1C(F)(F)F,1.59%,–
O=C(O)CCCCCCNC1c2ccccc2CCc2ccccc21,0.903% [at 52.9 µM],–
C=CC(=O)[O][Sn]([CH2]CCC)([CH2]CCC)[CH2]CCC,-1.42%,–
NC(=O)C(Cl)Cl,1.17%,–
Cc1cccc(Cc2cnc[nH]2)c1C,1.19% [at 52.9 µM],–
N#CSCc1ccccc1,1.23%,–
CCOP(=O)(OCC)Oc1cc(C)nc(C(C)C)n1,–,0.142 µM (active)
OCC(Br)CBr (stereo unspecified),-0.0863%,–
N#CCCl,0.409%,–
C=CC(=C)C,0.147%,–
CC(=O)[O][Pb]([c]1ccccc1)([c]1ccccc1)[c]1ccccc1,0.101%,–
CCCCc1ccccc1,-1.39%,–
CCNS(=O)(=O)C(F)(F)C(F)(F)C(F)(F)C(F)(F)C(F)(F)C(F)(F)C(F)(F)C(F)(F)F,-0.432%,–

Structure (SMILES),"activity, negative = inhibition",Potency
Oc1ccc(Cl)c(Cl)c1,1.14%,–
O=C(Nc1ccc(F)cc1F)c1cccnc1Oc1cccc(C(F)(F)F)c1,-2.33%,–
ClC1(Cl)C2(Cl)C3(Cl)C4(Cl)C(Cl)(Cl)C5(Cl)C3(Cl)C1(Cl)C5(Cl)C24Cl (stereo unspecified),-0.228%,–
CC(C)=CCN1CC[C@@]2(C)c3cc(O)ccc3C[C@@H]1[C@@H]2C,–,31.2 µM (active)
CC1CN1 (stereo unspecified),-2.23%,–
Cc1nn(-c2cc(NS(C)(=O)=O)c(Cl)cc2Cl)c(=O)n1C(F)F,-0.745%,–
CCC[CH2][Sn]([CH2]CCC)([CH2]CCC)[CH2]CCC,0.856%,–
O=S1(=O)OCC2C(CO1)C1(Cl)C(Cl)=C(Cl)C2(Cl)C1(Cl)Cl (stereo unspecified),-1.77%,–
C[C@]12C/C(=C/O)C(=O)C[C@@H]1CC[C@@H]1[C@@H]2CC[C@@]2(C)[C@H]1CC[C@]2(C)O,–,inactive
[Cl][Hg][c]1ccccc1,4.4%,–
CCCCCON=O,-0.522%,–
ClC(Cl)C(Cl)(Cl)Cl,-0.0814%,–
COC(=O)/C=C(\C)OP(=O)(OC)OC,–,2.24 µM (active)
CCCCC(CC)COC(=O)c1ccccc1C(=O)OCC(CC)CCCC (stereo unspecified),-3.89%,–
O=C(Cl)c1ccccc1F,1.26%,–
CC1(C)[C@H](/C=C2\CCSC2=O)[C@@H]1C(=O)OCc1coc(Cc2ccccc2)c1,0.983%,–
CCCCN(CCCC)C(=S)S,0.317%,–
CCCN,0.102%,–
